Screening results: PubChem BioAssay, National Center for Advancing Translational Sciences (NCATS)
nsP2pro inh = CHIKV nsP2 protease inhibition, primary qHTS; Q8JUX6; FRET peptide cleavage, nsP2pro, fluorescence 1 h; Potency, µM (titrated, usually from 24.9 µM), inactives show at the highest dose activity change, negative = inhibition, hits mostly inhibitors; 31,000 compounds, 1.1% hits; AID 1964107; also: nearly all actives have a fitted effect of over 60% in size
Target sequence (Q8JUX6 whole entry, looked up): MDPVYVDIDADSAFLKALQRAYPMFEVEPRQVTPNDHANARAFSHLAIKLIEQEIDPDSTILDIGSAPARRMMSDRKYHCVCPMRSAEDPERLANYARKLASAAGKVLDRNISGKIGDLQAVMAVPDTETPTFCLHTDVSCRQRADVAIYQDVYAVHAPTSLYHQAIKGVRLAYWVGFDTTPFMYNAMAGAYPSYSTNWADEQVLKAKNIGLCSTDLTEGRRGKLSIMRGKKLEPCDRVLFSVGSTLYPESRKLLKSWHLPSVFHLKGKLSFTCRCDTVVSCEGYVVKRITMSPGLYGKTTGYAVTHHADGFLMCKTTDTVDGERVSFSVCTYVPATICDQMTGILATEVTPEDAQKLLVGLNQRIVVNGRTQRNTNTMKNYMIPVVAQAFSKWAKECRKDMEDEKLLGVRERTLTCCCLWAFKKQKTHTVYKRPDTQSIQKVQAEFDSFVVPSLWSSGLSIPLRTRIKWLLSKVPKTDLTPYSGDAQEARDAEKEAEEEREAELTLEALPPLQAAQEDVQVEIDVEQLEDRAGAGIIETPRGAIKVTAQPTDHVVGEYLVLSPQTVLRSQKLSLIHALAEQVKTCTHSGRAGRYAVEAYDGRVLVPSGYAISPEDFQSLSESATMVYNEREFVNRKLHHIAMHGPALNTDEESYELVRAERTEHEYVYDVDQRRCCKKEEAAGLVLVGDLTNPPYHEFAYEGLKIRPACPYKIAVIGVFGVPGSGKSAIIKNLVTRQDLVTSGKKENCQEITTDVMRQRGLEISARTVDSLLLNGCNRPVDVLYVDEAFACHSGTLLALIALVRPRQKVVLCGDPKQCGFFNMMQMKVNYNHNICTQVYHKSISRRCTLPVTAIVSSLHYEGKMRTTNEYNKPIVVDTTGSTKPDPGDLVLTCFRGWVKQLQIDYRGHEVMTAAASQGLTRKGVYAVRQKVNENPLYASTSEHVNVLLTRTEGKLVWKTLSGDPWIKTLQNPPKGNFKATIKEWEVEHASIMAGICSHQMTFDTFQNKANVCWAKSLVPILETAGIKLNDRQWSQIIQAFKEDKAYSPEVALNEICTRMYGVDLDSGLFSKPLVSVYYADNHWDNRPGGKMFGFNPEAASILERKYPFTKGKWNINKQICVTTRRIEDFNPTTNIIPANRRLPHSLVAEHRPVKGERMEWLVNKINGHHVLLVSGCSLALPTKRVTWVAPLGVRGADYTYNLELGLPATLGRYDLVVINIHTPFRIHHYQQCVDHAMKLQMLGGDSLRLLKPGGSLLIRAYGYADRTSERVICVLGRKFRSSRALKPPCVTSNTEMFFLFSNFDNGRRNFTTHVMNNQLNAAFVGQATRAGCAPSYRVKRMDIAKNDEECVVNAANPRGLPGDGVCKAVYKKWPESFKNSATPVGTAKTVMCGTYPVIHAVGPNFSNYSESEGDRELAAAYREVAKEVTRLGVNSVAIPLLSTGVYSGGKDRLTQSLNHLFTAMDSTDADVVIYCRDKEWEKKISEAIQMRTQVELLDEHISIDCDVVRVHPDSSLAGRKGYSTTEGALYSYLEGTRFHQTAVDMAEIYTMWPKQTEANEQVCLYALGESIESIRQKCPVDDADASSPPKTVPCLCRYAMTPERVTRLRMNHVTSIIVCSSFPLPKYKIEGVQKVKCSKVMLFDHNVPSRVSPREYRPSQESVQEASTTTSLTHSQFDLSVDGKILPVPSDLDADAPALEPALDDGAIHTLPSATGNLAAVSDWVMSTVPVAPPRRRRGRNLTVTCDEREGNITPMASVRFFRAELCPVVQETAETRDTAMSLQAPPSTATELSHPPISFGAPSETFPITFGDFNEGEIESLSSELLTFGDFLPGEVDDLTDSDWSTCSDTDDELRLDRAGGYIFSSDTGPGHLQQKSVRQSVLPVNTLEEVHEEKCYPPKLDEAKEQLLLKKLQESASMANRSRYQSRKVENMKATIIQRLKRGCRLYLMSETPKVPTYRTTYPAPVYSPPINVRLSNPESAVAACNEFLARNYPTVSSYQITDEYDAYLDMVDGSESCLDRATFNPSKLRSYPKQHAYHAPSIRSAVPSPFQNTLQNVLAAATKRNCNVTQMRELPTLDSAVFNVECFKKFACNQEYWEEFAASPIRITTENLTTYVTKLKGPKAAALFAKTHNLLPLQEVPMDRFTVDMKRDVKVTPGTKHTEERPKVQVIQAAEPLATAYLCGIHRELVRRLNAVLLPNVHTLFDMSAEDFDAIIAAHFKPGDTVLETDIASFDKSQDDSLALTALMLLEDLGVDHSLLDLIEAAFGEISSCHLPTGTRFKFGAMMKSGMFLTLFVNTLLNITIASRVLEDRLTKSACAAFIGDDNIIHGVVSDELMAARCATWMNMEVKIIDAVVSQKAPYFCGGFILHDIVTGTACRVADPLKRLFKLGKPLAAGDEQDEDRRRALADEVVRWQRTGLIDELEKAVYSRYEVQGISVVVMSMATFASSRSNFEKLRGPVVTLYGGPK
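Recombinant nsP2pro (150 nM) was preincubated with compound 15 min at room temperature in 10 mM Tris-HCl pH 8.0, 0.01% Tween 20. Peptide 2 FRET substrate (2.5 uM) was then added and fluorescence read after 1 h. Seven-point series, up to 25 uM.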
nsP2 cell sec = inhibits CHIKV nsP2 protease in cells; 450 compounds, 10% hits; shares compounds with nsP2pro inh; Potency, µM (top dose mostly 51.1 µM), for inactives: top-dose activity change, negative = inhibition, most hits filed as inhibitors; cell-based CHIKV nsP2 protease reporter assay; also: nearly all actives have a fitted effect of over 70% in size
NSP2 full ctr = inhibits full-length CHIKV NSP2 enzyme. Potency, µM (top dose mostly 50.7 µM), inactives show at the top dose activity change, negative = inhibition, hits mostly inhibitors. AID 1964101. shares compounds with nsP2pro inh. 410 compounds, 39% hits. Full-length CHIKV NSP2 protease enzymatic counterscreen; also: nearly all actives have a fitted effect of over 65% in size
Furin counterscr = human furin inhibition, counterscreen for nsP2pro inhibitors | shares compounds with nsP2pro inh | 410 compounds, 6% hits | Potency, µM (series often up to 50.6 µM), without a hit: at the highest dose activity change, negative = inhibition, usual class: inhibitors | Recombinant human furin enzymatic counterscreen, fluorogenic substrate
NS23 peptide cs = selectivity test for CHIKV nsP2 protease inhibitors: endogenous NS2/3 peptide; shares compounds with nsP2pro inh; Purified CHIKV nsP2 protease, endogenous NS2/3 peptide cleavage; Potency, µM (highest dose often 51 µM), for the others: top-dose activity change, negative = inhibition, most hits filed as inhibitors; 410 compounds, 34% hits; AID 1964103; also: nearly all actives have a fitted effect of over 55% in size
Papain counter = selectivity counter-screen for CHIKV nsP2 protease inhibitors: papain; shares compounds with nsP2pro inh; purified papain protease activity, enzymatic inhibition; Potency, µM (titrated, usually from 51 µM), inactives show at the top dose activity change, negative = inhibition, usual class: inhibitors; 410 compounds, 5% hits; AID 1964104
nsP2pro conf qHTS = CHIKV nsP2 protease inhibition, confirmatory qHTS. 410 compounds, 43% hits. AID 1964105. CHIKV nsP2 protease enzymatic activity, qHTS. shares compounds with nsP2pro inh. Potency, µM (titrated, usually from 25.5 µM), inactives show top-dose activity change, negative = inhibition, most hits filed as inhibitors; also: nearly all actives have a fitted effect of over 75% in size
HCV NS3 4A cs = inhibits HCV NS3/4A protease in an nsP2pro selectivity counterscreen | Potency, µM (doses to about 50.9 µM), hits mostly inhibitors | HCV NS3/4A protease biochemical counterscreen | shares compounds with nsP2pro inh | 410 compounds, 20% hits; also: nearly all actives have a fitted effect of over 55% in size
The depositor's hits bear a star; ! = repeats disagree; [ ] = another dose, or the depositor's remark. Only a selection was taken, and hits are over-represented in it overall. Calls follow the shape of the full dose curve. % is scaled to controls: 0 for no effect and ±100 for the full control effect; potency is read from the fitted curve at half-maximal effect.

For Cc1ccnc(NC(=S)N[C@@H]2CCN(c3cccc(C(F)(F)F)c3)C2)c1 the results were nsP2pro inh inactive.
Screening O=C(OC[C@H]1O[C@@H](OC(=O)c2cc(O)c(O)c(O)c2)[C@H](O)[C@@H](OC(=O)c2cc(O)c(O)c(O)c2)[C@@H]1O)c1cc(O)c(O)c(O)c1 returned nsP2pro inh 14.2%.
For COc1ccc(-c2csc(NC(=O)c3ccncc3NS(=O)(=O)c3ccc(C)cc3)n2)cc1 the results were nsP2pro inh inactive.
`CCOc1ccccc1NC(=O)Cn1c(=O)n(Cc2ccco2)c(=O)c2cccnc21` gave nsP2pro inh -8.3%.
Screening Cc1cc(C(=O)N2CCC(OCCOc3ccc(F)cc3)CC2)nn1C returned nsP2pro inh -6.4%.
For CCOC(=O)C1CCN(C(=O)Cn2ncc3c4ccccc4n(C)c3c2=O)CC1 the results were nsP2pro inh -15.3%.
Screening O=C(NCc1c(F)cc(F)cc1F)c1cn2c(c(O)c1=O)C(=O)N1[C@H]3CC[C@H](C3)O[C@@H]1C2 returned nsP2pro inh 55.0%.
COC1(O[C@H]2CC[C@H]3[C@@H]4CC[C@H]5C[C@@H]6S[C@@H]6C[C@]5(C)[C@H]4CC[C@]23C)CCCC1 was read as nsP2pro inh 1.6%.
For Cc1ccnc(NC(=S)N[C@H]2CCN(c3cccc(C(F)(F)F)c3)C2)c1 the results were nsP2pro inh inactive.
For Cc1ccc(-c2csc(NC(=O)c3ccncc3NS(=O)(=O)c3ccc(C)cc3)n2)cc1 the results were nsP2pro inh inactive.
For COc1ccc(-c2cc3n(n2)CCCN(C(=O)c2cc(CN4CCOCC4)on2)C3)cc1 the results were nsP2pro inh 16.3%.
`CC(C)=CCC1C(=O)N(c2ccccc2)N(c2ccccc2)C1=O` gave nsP2pro inh -4.3%.
`O=C(O)c1cccc(CN2C(=O)/C(=C(\c3ccccc3)c3ccc(Cl)cc3)c3ccccc32)c1` gave nsP2pro inh 217.8%.
`Cc1cc(CC(C)C[Si](C)(O[Si](C)(C)C)O[Si](C)(C)C)c(O)c(-n2nc3ccccc3n2)c1` (stereo unspecified) gave nsP2pro inh 1.7%[5.1 µM].
COCC1CN(Cc2ccc(OC)cc2)CC12CCNCC2 (stereo unspecified) was read as nsP2pro inh 1.9%.
`C[C@H](C(=O)NC1CCCC1)N(C(=O)Cn1nnc(-c2ccc3c(c2)OCO3)n1)C1CCCCC1` gave nsP2pro inh 3.6%.
For Cc1ccccc1S(=O)(=O)Nc1cnccc1C(=O)Nc1nc(-c2ccccc2)cs1 the results were nsP2pro inh inactive.
For CCOc1ccc(C(=O)Nc2ccc3nc(SCC(=O)N4CCCC4)sc3c2)cc1 the results were nsP2pro inh -11.2%.
`Fc1cccc(CN2CCO[C@@H](COc3ccccn3)[C@@H]2c2ccccc2)c1` gave nsP2pro inh 3.5%.
For Cc1ccccc1CN1CCc2nc(N3CCN(c4ncccn4)CC3)ncc2C1 the results were nsP2pro inh 52.0%.
For Cc1cc(NC(=O)Nc2nnc(-c3cccnc3)s2)ccc1Cl the results were nsP2pro inh 2.1%.
COc1cc(/C=C/C(=O)OC2CC(OC(C)=O)C(OC(C)=O)C3C2CCC2C(=O)OC(c4ccoc4)CC23C)ccc1O[C@@H]1O[C@H](CO)[C@@H](O)[C@H](O)[C@H]1O (stereo partly specified) was read as nsP2pro inh -22.5%[10 µM].
Screening Cc1c(Cc2ccc3ccccc3n2)c2cc(F)ccc2n1CC(=O)O returned nsP2pro inh inconclusive, nsP2 cell sec -3.0%, NSP2 full ctr 45.1%, Furin counterscr -8.0%, NS23 peptide cs inactive, Papain counter -17.7%, nsP2pro conf qHTS inconclusive and HCV NS3 4A cs inactive.
For Cc1cc(C)nc(NC(=S)N2CCN(c3ccc(Cl)c(C(F)(F)F)c3)CC2)c1 the results were nsP2pro inh 0.9%.
COc1ccc(CNc2nc(-c3ccco3)nn2C(=O)c2ccccc2Cl)cc1 was read as nsP2pro inh -22.0%.
For Cc1sc(NC(=O)Cc2ccc3c(c2)OCO3)nc1-c1ccc2c(c1)CCN2C the results were nsP2pro inh -12.6%.
O=C(NCc1ccc(Cl)cc1)c1ccc2nnc(-c3cc[nH]c3)n2c1 was read as nsP2pro inh 3.0%.
O=C(Nc1cccc(Cc2ccccc2)n1)c1ccc(-c2cccc([N+](=O)[O-])c2)o1 was read as nsP2pro inh 10µM*, nsP2 cell sec 47.9%, NSP2 full ctr inconclusive, Furin counterscr 0.3%, NS23 peptide cs -14.2%, Papain counter -9.6%, nsP2pro conf qHTS inconclusive and HCV NS3 4A cs inactive.
`Cc1ccccc1Cn1c(C(=O)O)c(CNCc2cccc(F)c2)c2ccccc21` gave nsP2pro inh -27.6%.
`CCCCCCCC/C=C/CCCCCCCC(=O)O` gave nsP2pro inh -23.7%.
For O=c1[nH]c(-c2ccc(C(F)(F)F)cc2)nc2c1CSCC2 the results were nsP2pro inh inconclusive, nsP2 cell sec 12.4%, NSP2 full ctr -10.0%, Furin counterscr -0.4%, NS23 peptide cs -1.0%, Papain counter -0.8%, nsP2pro conf qHTS -9.5% and HCV NS3 4A cs inactive.
CCS(=O)(=O)N1C[C@@H](C(=O)NCc2ccc(C)o2)[C@H](c2ccncc2)C1 was read as nsP2pro inh -27.2%.
